Here are results for 26 compounds from PubChem BioAssay (NCATS).

Records with an inconclusive call do not appear. Calls of active or inactive are those of the source. Calls come from the whole dose curve; as a rule, active = well fitted cell-killing curve with a large enough effect; inconclusive = small, poorly fitted or top-dose-only effect, or effect the other way; inactive = no such curve, though single readings can be large or run the other way.
% is set by controls: 0 for no effect and ±100 for the full control effect; potency is the fitted concentration of half-maximal effect.

The nature of the experiment: qHTS of pediatric cancer cell lines to identify multiple opportunities for drug repurposing: Confirmatory screen for RD cells (AID 1347124).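 Note: cells exposed to compound for 48 h before viability readout; nearly all actives have a fitted effect of over 65% in size.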 Particulars: RD rhabdomyosarcoma cell viability; series mostly up to 45.9 µM; activity change, negative = cytotoxic: at the top concentration. The method in brief:
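Cells (500-1,000/well) in growth media were settled 5 h at 37 degrees C, then given compounds for 48 h. Viability was read as CellTiter-Glo luminescence. Primary runs used MIPE at 11 points (0.78 nM-46 µM) and NPC at 8 points (0.59 nM-46 µM); follow-ups used 11 points.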
Consider `C[C@@]12OC(=O)[C@]1([C@@H](O)[C@@H]1C=CCCC1)NC(=O)[C@H]2CCCl`, for which the Potency is 737 nM (active).

As for `O=C(O)CCCOc1ccc(Cl)cc1Cl`, the “activity change, negative = cytotoxic” value was -7.33% [at 97.2 µM] (inactive).

Take `C[C@@H]1O[C@@H](O[C@@H]2C=C3CC[C@@H]4[C@@H](CC[C@]5(C)[C@H](c6ccc(=O)oc6)CC[C@@]45O)[C@@]3(C)CC2)[C@H](O)[C@H](O)[C@H]1O`: the Potency was 16.5 nM (active).

On to `CCCN1CCO[C@@H]2c3cc(O)ccc3OC[C@@H]21`, for which the “activity change, negative = cytotoxic” value was -19.6% (inactive).

In the case of `CC(C)[C@]12O[C@@H]1[C@@H]1O[C@]13[C@]1(O[C@H]1C[C@@H]1C4=C(CC[C@@]13C)C(=O)OC4)[C@H]2O`, the Potency was 52.2 nM (active).

As to `CC=C(C)C(=O)O[C@H]1C(C)=C2[C@@H]3OC(=O)[C@@](C)(O)[C@@]3(O)[C@@H](OC(=O)CCC)C[C@](C)(OC(C)=O)[C@@H]2[C@@H]1OC(=O)CCCCCCC`, the “activity change, negative = cytotoxic” value was 28.3% (inactive).

Regarding `CCC(=O)OC1CCC2C3CCC4=CC(=O)CC[C@@]4(C)C3CC[C@]12C` (stereo partly specified), the “activity change, negative = cytotoxic” value is 6.46% (inactive).

Turning to `Cc1[nH]nc2ccc(-c3cncc(OC[C@@H](N)Cc4c[nH]c5ccccc45)c3)cc12`, the “activity change, negative = cytotoxic” value was 8.19% (inactive).

On to `C[C@H]1CCCC=CC2C[C@H](O)C[C@@H]2[C@H](O)C=CC(=O)O1` (stereo partly specified), for which the Potency was 329 nM (active).

Take `CC(=Cc1csc(C)n1)[C@@H]1C[C@H]2O[C@@H]2CCC[C@H](C)[C@@H](O)[C@@H](C)C(=O)C(C)(C)[C@@H](O)CC(=O)O1`: the Potency is 46.5 nM (active).

Consider `O=C1C(I)=CC(=C(c2cc(I)c(O)c(I)c2)c2ccccc2C(=O)O)C=C1I`, for which the “activity change, negative = cytotoxic” value was 4.65% (inactive).

For `CC[C@@H]1[C@@H](C)O[C@@](O)([C@@H](C)[C@H](O)[C@H](C)[C@H]2OC(=O)C=CC=C[C@@H](C)[C@@H]([C@@H](C)[C@@H](O)[C@H](C)[C@@]3(O)C[C@H](O[C@H]4C[C@H](O)[C@H](O)[C@H](C)O4)[C@H](CC)[C@@H](C)O3)OC(=O)C=CC=C[C@@H]2C)C[C@H]1O[C@H]1C[C@H](O)[C@H](O)[C@H](C)O1`, the “activity change, negative = cytotoxic” value was 18.6% (inactive).

`CS(=O)(=O)c1ccc(C(=O)C2C(=O)CCCC2=O)c([N+](=O)[O-])c1`: the “activity change, negative = cytotoxic” value is 6.74% [at 97.2 µM] (inactive).

In the case of `O=C(Nc1ccncc1)C(=O)c1cn(Cc2ccc(Cl)cc2)c2ccccc12`, the Potency was 414 nM (active).

For the compound `O=C(N[C@H]1CN2CCC1CC2)c1ccc(Cl)cc1`, the Potency is 414 nM (active).

Turning to `CC[C@H]1C=CC=CC[C@@H](C)[C@H](O)[C@@](C)(O)C(=O)[C@@H](C)[C@H](O)[C@@H](C)C(=O)[C@@H](C)[C@H](O)[C@@H](C)C=CC(=O)O[C@@H]2[C@@H](C)[C@H](CC1)O[C@]1(CC[C@H](C)[C@H](C[C@@H](C)O)O1)[C@H]2C`, the Potency was 4140 nM (active).

For the compound `O=c1[nH]c2ccc(Cl)cc2c(N[C@@H]2CN3CCC2CC3)c1-c1nc2ccccc2[nH]1`, the Potency is 2330 nM (active).

In the case of `CC(C)(C)C(O)C(Oc1ccc(Cl)cc1)n1cncn1` (stereo unspecified), the “activity change, negative = cytotoxic” value was 9.21% [at 97.2 µM] (inactive).

As for `O=[N+]([O-])c1c(Cl)c(Cl)cc(Cl)c1Cl`, the “activity change, negative = cytotoxic” value is 8.9% [at 97.2 µM] (inactive).

For `O=C(O)COc1nc(Cl)c(Cl)cc1Cl`, the “activity change, negative = cytotoxic” value is -8.03% [at 97.2 µM] (inactive).

With `CC(C)(O)C=CC(=O)[C@](C)(O)[C@H]1[C@H](O)C[C@]2(C)[C@@H]3CC=C4[C@@H](C=C(O)C(=O)C4(C)C)[C@]3(C)C(=O)C[C@@]12C`, the Potency was 465 nM (active).

Take `CC(C)N[C@@H]1CCn2c(=O)[nH]c3cccc(c32)[C@@H]1O`: the “activity change, negative = cytotoxic” value was -54.6% (inactive).

Consider `CC[C@@]1(O)C(=O)OCc2c1cc1n(c2=O)Cc2cc3ccccc3nc2-1`, for which the Potency is 465 nM (active).

As for `Cc1ccccc1-n1c(Cn2cnc3c(N)ncnc32)nc2cccc(C)c2c1=O`, the “activity change, negative = cytotoxic” value is 7.37% (inactive).

With `CO[C@H]1CCC(O[C@H]2C[C@H]([C@]3(C)CC[C@]4(C[C@H](O)[C@@H](C)[C@@H]([C@@H](C)C=C(C)C(=O)[C@H](C)C[C@H](C)C(=O)O)O4)O3)O[C@]3(O[C@@H]([C@H]4O[C@@](O)(CO)[C@H](C)C[C@H]4C)C[C@H]3C)[C@H]2C)O[C@H]1C` (stereo partly specified), the “activity change, negative = cytotoxic” value is -1.35% (inactive).

Turning to `CC1=C(O)C(=O)C=C2C1=CC=C1[C@@]2(C)CC[C@@]2(C)[C@@H]3C[C@](C)(C(=O)O)CC[C@]3(C)CC[C@]12C`, the Potency was 1170 nM (active).
